# Most compounds without a hit are left out; they make up all but 13% or so of the library.
# CHOP inhibitor: blocks CHOP induction under ER stress; CHO-K1 CHOP-promoter luciferase, tunicamycin-induced, 15-18 h; inhibition, % at 10 µM; actives 3.8% (n = 220,000); AID 2732;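 active = compounds that reduced the stress-induced luciferase reporter signal by more than about 70% of percent inhibition, limit read from the data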
# RAM inhibit: yeast RAM network inhibition | S. cerevisiae dse1pr::URA3 reporter, 5-FOA growth OD615, 2 d; analog-sensitive cbk1-as2 kinase mutant strain | actives 1.8% (n = 190,000) | inhibition, % at 50 µM;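 active = inhibition above a set limit, 3 SD over mean compound inhibition, cut at about 8.4% in these data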;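 also: inhibition rescues growth on 5-FOA so higher OD means more RAM inhibition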
# L major viab: reduces viability of Leishmania major promastigotes | resazurin fluorescence viability | inhibition, % at 10 µM | actives 9% (n = 200,000) | AID 1063; in the data active = inhibition above about 50%;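 also: promastigotes grown with compound for 44 hours at 28 °C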
# WT yeast gro inh: growth inhibition of WT yeast, mitochondrial fusion screen; inhibition, % at 10 µM; actives 2.1% (n = 190,000); mitochondrial fusion phenotypic screen, WT strain; in the data active = inhibition above about 58%; tested in S. cerevisiae
# Numbers stand for hits; n = inactive; x = no result shown.
SMILES,CHOP inhibitor,RAM inhibit,L major viab,WT yeast gro inh
CCCN(CCC)CC(C)(C)NS(=O)(=O)c1ccc(Cl)cc1,n,x,x,x
CCOC(=O)C1(Cc2ccc(OC)cc2)CCN(C(=O)c2ccoc2C)CC1,n,n,n,n
Cc1ccccc1CSc1nnc(NC(=O)C2COc3ccccc3O2)s1 (stereo unspecified),n,n,n,n
CCn1c(C(C)NC(=O)c2cccs2)n[nH]c1=S (stereo unspecified),n,n,n,n
COc1ccccc1-c1nc(SCC(=O)NCC2CCCO2)c2c(=O)n(C)c(=O)n(C)c2n1 (stereo unspecified),n,n,n,n
CCCCC(O)(CCCC)C(=O)NN(C(=O)OCC)c1ccccc1,n,n,n,n
CCOC(=O)c1cnc(-n2nc(C)cc2C)nc1N1CC(C)OC(C)C1 (stereo unspecified),x,x,67,x
Cc1ccc(N2C(=O)CS/C2=C(\C(Cl)=C(Cl)Cl)[N+](=O)[O-])cc1,n,n,n,n
COc1ccc(C)cc1NC(=O)CNC(C)C(=O)Nc1cc(Cl)ccc1Cl (stereo unspecified),n,n,n,n
CC/C(=N\NC(=S)Nc1cccc(C)c1)c1ccccc1,n,n,n,71
Cc1ccc(CSCC(=O)NN=C2CCN(C)CC2)cc1,n,n,n,n
Cc1noc(NS(=O)(=O)c2ccc(N/C=C\C(=O)c3ccccc3)cc2)c1C,n,n,n,n
COC(=O)c1ccc2c(=O)n(Cc3ccc(C(=O)NCCCN4CCC(C)CC4)cc3)c(=S)[nH]c2c1,n,n,n,n
CC(=O)Nc1ccc(-c2cn3cc(C)ccc3n2)cc1,n,n,n,n
CCCCn1c(=N)n(CC(=O)c2ccco2)c2ccccc21,n,n,n,n
COc1cc2[nH]c(=O)n(CCCCCC(=O)NCCc3c[nH]c4ccccc34)c(=O)c2cc1OC,n,n,n,n
CCCCN(CC)S(=O)(=O)c1ccc2c(c1)n(C)c(=O)c(=O)n2C,n,x,x,x
O=C(NC1CCCCC1)C(c1ccc2ncccc2c1)N(Cc1cccs1)C(=O)c1cccs1 (stereo unspecified),n,n,n,n
Cn1cccc1/C=C1\SC(=Nc2ccccc2)NC1=O,n,x,x,x
CCOC(=O)c1sc2ccccc2c1OC(=O)c1ccc(C)cc1,n,8.7,n,n
CSc1cccc(CN2CCN(CCc3ccccc3)C(CCO)C2)c1 (stereo unspecified),n,n,88,n
O=C(CCCCn1c(=O)c2ccccc2n(Cc2ccccc2)c1=O)NC1CCN(Cc2ccccc2)CC1,n,n,73,n
Fc1ccc(CN2CCN3CCCC3C2C2CCCCC2)cc1F (stereo unspecified),n,n,98.5,n
CN1CCN(S(=O)(=O)c2cccc(C(=O)Nc3sc4c(c3-c3nc5ccccc5[nH]3)CCCC4)c2)CC1,n,n,98.1,n
Cc1ccc(-n2c(SCCN)nnc2-c2cccc(C)c2)cc1,n,x,x,x
SMILES,CHOP inhibitor,RAM inhibit,L major viab,WT yeast gro inh
COc1ccc(-c2[nH]ncc2CNCC(C)(C)N2CCOCC2)cc1F,n,n,n,n
O=[N+]([O-])c1ccc(-c2csc3[n+]2CCS3)cc1,n,n,n,72
CC(C)C(=O)N=C1SC2CS(=O)(=O)CC2N1Cc1ccccc1 (stereo unspecified),n,n,52,n
CCN(CC)S(=O)(=O)c1cccc(-c2nnc(SCc3nnc(-c4cccs4)o3)n2N)c1,n,n,n,n
COc1ccc(CCNC(=O)Cc2ccc(OCc3ccccc3)c(OC)c2[N+](=O)[O-])cc1OCc1ccccc1,n,9.1,n,n
Oc1ccc(C=Nc2cccc3ncccc23)c(O)c1,n,n,n,n
CC1=NN(c2nc(-c3ccccc3)cs2)C(=O)C1N=Nc1ccccc1 (stereo unspecified),n,n,n,n
CCc1cc2c(=O)c(-c3nc4ccccc4[nH]3)coc2cc1OC(=O)N1CCOCC1,n,10.8,n,n
CCOc1ccc(-c2nc3scc(-c4cccs4)c3c(=O)[nH]2)cc1,73,n,n,n
CCn1c2ccccc2c2nnc(SCC(=O)N(C)C3CCS(=O)(=O)C3)nc21 (stereo unspecified),n,n,66,n
COc1ccc(-c2nc(CSCC(=O)NCc3ccc4c(c3)OCO4)c(C)o2)cc1,80,n,n,n
Cc1cc(C)c2[nH]c(=O)c(CN(Cc3cccs3)C(=S)NCc3ccco3)cc2c1,n,n,99,n
Cc1cccc(NC(=O)CCN2CCN(C/C=C/c3ccccc3)CC2)c1,n,n,91,n
CCN(CC)CCNc1cc(C)nc2c1C(=O)C(=O)C=C2N1CCCCC1,n,n,101,n
O=C(O/N=C/C1=C(Cl)c2ccccc2CC1)c1ccc(F)cc1,n,9.5,n,n

# Compound activity deposited in PubChem by several laboratories.
